# High-throughput results (PubChem BioAssay)
# A selection: hits, their analogues and other compounds. The true share with any hit is near 6.6%.
# CSC inhib: cancer stem cell viability inhibitors, primary screen, luminescence; inhibition, % at 7.5 µM; cancer stem cell-like cells viability; 1.1% of 300,000 active; in the data active means inhibition above about 75%; tested in HMLE shEcad cells
# MPTP block: mitochondrial permeability transition pore inhibitors, primary screen, biochemical, isolated mouse mitochondria, absorbance | Ca2+ swelling absorbance, 30 min | inhibition, % at 10 µM | 1.4% of 360,000 active | AID 602449, 2012;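 active means inhibition of 50% or more, scaled per plate between neutral and stimulator controls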;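 further: 0% = DMSO wells given calcium and 100% = 1 mM EGTA wells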
# Beta cell apopt: inhibitors of cytokine-induced beta cell apoptosis, primary screen, luminescence | 0.8% of 300,000 active | AID 435005, 2010 | INS-1E cytokine-induced death, ATP luminescence, 48 h; percent of positive-control rescue, neutral wells zero | protection from apoptosis, % (test concentration not listed);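 active means Every replicate reaches about 75%, or at least half do and their mean reaches it too, limit read from the data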;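 further: 0% = cytokine-treated negative control wells and 100% = positive control rescue; higher means more ATP so stronger rescue from cytokine killing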
# NR3A LBD binder: binders of NR3A ligand-binding domain, primary screen, biophysical, differential scanning fluorimetry, uHTS | 2.5% of 340,000 active | NR3A LBD differential scanning fluorimetry, Tm shift; 0% = protein alone, 100% = glycine-bound protein | Glutamate receptor ionotropic, NMDA 3A (GRIN3A) ligand-binding domain | Tm shift relative to glycine control, % at 25 µM;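 active means melting temperature shift of at least 10% of the positive control shift, at one fixed dose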
# Gli-Sufu block: Gli-Sufu pathway antagonists, primary screen, luciferase luminescence, Sufu-KO-LIGHT cells, uHTS; 0.74% of 340,000 active; AID 588413, 2011; Sufu-KO-LIGHT fibroblasts, Gli luciferase reporter luminescence; inhibition, % at 5 µM;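 active means inhibition above about 55%, limit read from the data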;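 further: 0% = DMSO-treated cells and 100% = wells with medium but no cells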
# Mdm2 MdmX PPI: inhibitors of human Mdm2-MdmX association, primary screen, cell-based, luminescence, split luciferase, SaOS-2, uHTS. SaOS-2 split-luciferase Mdm2/MdmX complementation. inhibition, % at 8 µM. 3% of 330,000 active;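 active means inhibition of at least 50% at 8 µM in the primary screen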
# Target sequence (O15151 whole entry, looked up): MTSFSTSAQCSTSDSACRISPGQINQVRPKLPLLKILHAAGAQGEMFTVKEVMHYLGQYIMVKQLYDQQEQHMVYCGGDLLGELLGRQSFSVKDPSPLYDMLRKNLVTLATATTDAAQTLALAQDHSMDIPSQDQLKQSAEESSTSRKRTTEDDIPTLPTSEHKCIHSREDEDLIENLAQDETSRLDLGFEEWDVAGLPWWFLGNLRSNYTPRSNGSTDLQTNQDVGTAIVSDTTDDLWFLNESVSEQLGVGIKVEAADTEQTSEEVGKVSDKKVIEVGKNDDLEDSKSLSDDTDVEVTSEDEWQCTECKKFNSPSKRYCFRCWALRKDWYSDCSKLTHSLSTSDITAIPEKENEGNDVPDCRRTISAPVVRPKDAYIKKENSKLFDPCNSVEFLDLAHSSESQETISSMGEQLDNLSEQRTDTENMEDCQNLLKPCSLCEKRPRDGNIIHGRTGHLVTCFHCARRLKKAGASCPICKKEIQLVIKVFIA
# Target sequence (Q00987 whole entry, looked up): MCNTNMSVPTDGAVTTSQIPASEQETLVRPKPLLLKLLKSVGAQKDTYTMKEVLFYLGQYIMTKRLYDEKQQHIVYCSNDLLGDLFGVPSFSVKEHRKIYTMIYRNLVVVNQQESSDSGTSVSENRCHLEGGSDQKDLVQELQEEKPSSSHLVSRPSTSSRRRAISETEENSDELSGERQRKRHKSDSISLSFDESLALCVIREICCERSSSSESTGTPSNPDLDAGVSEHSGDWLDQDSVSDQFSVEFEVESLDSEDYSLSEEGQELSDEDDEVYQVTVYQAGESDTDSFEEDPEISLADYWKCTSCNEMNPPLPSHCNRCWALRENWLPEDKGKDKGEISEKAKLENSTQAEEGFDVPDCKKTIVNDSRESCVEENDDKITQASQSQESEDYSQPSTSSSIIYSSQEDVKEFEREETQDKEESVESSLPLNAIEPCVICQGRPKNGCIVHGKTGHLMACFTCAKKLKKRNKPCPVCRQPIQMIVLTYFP
# Mdm2 MdmX conf: Mdm2-MdmX complex disruptors, retested hits, confirmation, luminescence, single concentration. shares compounds with Mdm2 MdmX PPI. Mdm2-MdmX binding, luminescent assay. inhibition, % at 8 µM. 55% of 10,000 active. AID 489028, 2010; in the data active means inhibition above about 40%
# Full FLuc ctr: full-length luciferase signal inhibition, confirmation, counter-screen for Mdm2/MdmX interaction inhibitor project, cell-based, single concentration, SaOS-2 | shares compounds with Mdm2 MdmX PPI | SaOS-2 full-length luciferase counterscreen, luminescence | inhibition, % at 8 µM | 77% of 6,200 active | AID 504607, 2011;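 active means mean inhibition at 8 µM reaching about 37%, which flags the compound as non-specific, limit read from the data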;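 further: p53-null SaOS-2 cells with luciferase driven by a doxycycline-inducible promoter; compound on cells about two nights before reading with doxycycline added after day one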
# An asterisk follows results filed as active; x = no result shown.
SMILES,CSC inhib,MPTP block,Beta cell apopt,NR3A LBD binder,Gli-Sufu block,Mdm2 MdmX PPI,Mdm2 MdmX conf,others
O=C(NC1(Cc2ccccc2)CCN(Cc2ccc(-c3ccccc3)cc2)C1=O)c1ccccc1 (stereo not given),49,0,13,-3,17,63*,41*,Full FLuc ctr=77*
CC1(C)CC(=O)C=C(NC2CCCCCCC2)C1,-13,0,-2,1,0,10,x,
CC(=O)/C(=N\Nc1ccccc1)Sc1cccc2cccnc12,-4,0,-2,-4,3,-10,x,
COCCN(C(=O)c1ccc(C)c(S(=O)(=O)N2CCOCC2)c1)c1c(N)n(CC(C)C)c(=O)[nH]c1=O,x,0,x,0,3,x,x,
CCOc1ccccc1N1CCN(C(=O)c2ccccc2)CC1,-13,1,-3,-3,12,-11,x,
CCOc1ccccc1C1CC(=O)Nc2cc3c(cc21)OCO3 (stereo not given),62,13,33,-1,21,40,x,
COc1cccc(CN2c3ccc(Br)cc3C(=O)CS2(=O)=O)c1,16,2,0,-13,-4,8,x,
COC(=O)c1c(NC(=O)CN2CCC3(O)CCCCC3C2c2ccc(F)cc2)sc(C)c1C (stereo not given),46,-2,-3,-7,-4,53*,27,
CCN1CCN(c2c(Cl)cccc2NC(=O)c2ccc([N+](=O)[O-])o2)CC1,24,-2,103*,x,x,55*,28,
CN1/C(=C\C=C(/C#N)C(=O)Nc2ccc(Cl)cc2)C(C)(C)c2ccccc21,7,11,5,0,2,4,x,
Cc1sc2ncnc(N3CCC(C(=O)Nc4sc5c(c4C(N)=O)CCC(C)C5)CC3)c2c1C (stereo not given),x,2,8,4,12,62*,70*,Full FLuc ctr=42*
N=c1oc2cc(O)ccc2cc1C(=O)Nc1ccc(F)cc1,15,2,8,1,13,-12,x,
Cn1c(SCC(=O)Nc2ccccc2)nc2c([nH]c3ccccc32)c1=O,8,-2,19,-4,7,67*,10,
CC(=O)NNC(=S)Nc1cc(S(=O)(=O)N(C)C)ccc1C,-11,-2,1,0,-7,9,x,
COc1cccc(Sc2ccccc2/C=N/NC(N)=O)c1,49,0,7,0,-9,53*,67*,Full FLuc ctr=58*
Cn1cccc1C(=O)NNC(=O)COc1ccccc1F,-7,1,-8,1,-34,-10,x,
O=C1NC[C@@H](CCCCN2C[C@H](Cc3ccccc3)N(Cc3ccccc3)C(=O)C2=O)N(CCc2ccccc2)C1=O,x,0,x,x,x,x,x,
CCN1CCN(S(=O)(=O)c2ccc(Cl)c(C(=O)N(C)Cc3ccc(C(C)(C)C)cc3)c2)CC1,x,0,x,0,15,x,x,
CSCC[C@H](N)C(=O)N1CCC(C(=O)N[C@@H](C)C(=O)NCc2ccc(F)cc2)CC1,-3,0,x,1,6,7,x,
Cc1ccccc1NC(=O)c1cccc(NC(=O)c2ccccc2C(=O)O)c1,-8,2,-6,0,12,27,x,
COc1ccc(S(=O)(=O)NC(=O)C2(C)CCN2C(=O)C2(c3ccc(Cl)cc3)CCC2)cc1 (stereo not given),x,0,x,x,x,x,x,
Cc1cc(C)n2c(SCC(=O)N(CCC#N)c3ccc4c(c3)OCCO4)nnc2n1,x,0,x,x,x,x,x,
O=C(NCCCn1ccnc1)c1ccc(Br)s1,-13,1,-3,1,4,9,x,
C#CC[N+]1(CC#Cc2ccccc2)CCCCC1,-10,3,-1,1,11,11,x,
CCc1cc2c(=O)n(Cc3ccco3)c(SCc3c(C)noc3C)nc2s1,59,1,5,-1,16,72*,66*,Full FLuc ctr=48*
SMILES,CSC inhib,MPTP block,Beta cell apopt,NR3A LBD binder,Gli-Sufu block,Mdm2 MdmX PPI,Mdm2 MdmX conf,others
CN(C)c1ccc(C=Nc2cnn(C)c2C(N)=O)cc1,-10,1,-4,-1,-9,52*,-1,
Cc1cc(C)c(S(=O)(=O)NCCOc2ccccc2)c(C)c1-n1cnnn1,x,-1,4,1,-20,16,x,
COc1ccc2nc(SCC(=O)Nc3ccc(S(=O)(=O)N4CCCC4)cc3)c(C#N)cc2c1,8,-1,16,-1,2,13,x,
Cc1c(C(=O)N2CCOCC2)cc(C(C)(C)C)n1-c1ccccc1,64,3,-3,4,-4,14,x,
Cc1cccc2cc(CN(Cc3ccc(F)cc3)Cc3nnnn3C3CCCC3)c(=O)[nH]c12,30,1,2,-1,3,42,x,
CCOC(=O)CN1C(=O)N[C@@H](c2ccccc2)[C@H](C(C)=O)[C@H]1C,4,0,-8,2,-3,-14,x,
CSc1nnc(NC(=O)c2nc(S(=O)(=O)Cc3ccccc3)ncc2Cl)s1,x,-1,x,0,11,99*,94*,Full FLuc ctr=2
O=C(N/N=C/c1c[nH]c2ccccc12)c1cc(-c2cccc3ccccc23)n[nH]1,65,0,16,10,-9,58*,2,
CCOC(=O)Nc1ccc2c(c1)N(C(=O)CCN(CC)CC)c1ccccc1S2=O (stereo not given),36,-2,x,-2,4,67*,53*,Full FLuc ctr=30
Cc1ccc(S(=O)(=O)c2c(C)nn(C(C)(C)C)c2OC(=O)c2ccc(Br)o2)cc1,91*,0,-12,3,7,89*,60*,Full FLuc ctr=29
Cc1ccc(-c2csc(Cc3nc(-c4cc5ccccc5oc4=O)cs3)n2)cc1,17,20,8,-3,9,4,x,
COc1ccccc1NS(=O)(=O)c1ccc(Cl)c(NC(=S)NC(=O)C2CCCC2)c1,31,12,-1,1,3,32,x,
CCNc1nc(NC(C)C)nc(Oc2ccc(OCCOc3ccc(C)cc3)nn2)n1,-5,0,5,-2,5,52*,21,
O=S(=O)(c1ccc2ccccc2c1)N1CCN(CCO)CC1,-15,1,1,0,14,-11,x,
Cc1ccc(S(=O)(=O)Nc2ccc(C(=O)N3CCN(c4ccccc4O)CC3)cc2)cc1[N+](=O)[O-],x,0,7,3,0,-30,x,
Cc1c(NC(=O)CSc2nnc3c4ccccc4n(CCc4ccccc4)c3n2)c(=O)n(-c2ccccc2)n1C,38,-1,4,0,1,100*,90*,Full FLuc ctr=52*
O=C(/C=C\c1cn(-c2ccccc2)nc1-c1ccccc1)Nc1nccs1,11,7,48,28*,-10,84*,81*,Full FLuc ctr=29
